# Source: PubChem (National Center for Advancing Translational Sciences (NCATS))
# D2 ag-1 – Beta-Arrestin HTS for Positive Allosteric Modulators of the Human D2 Dopamine Receptor: Agonists. AID 624465, 2012. activation, % (test concentration not listed). D(2) dopamine receptor (Homo sapiens), P14416. 360,000 compounds, 0.084% hits. DiscoveRx PathHunter D2 beta-arrestin, luminescence, 90 min; 100% = 57 uM dopamine signal; in the data active means activation above about 40%; inconclusive means between about 15% and that limit
# Target sequence (P14416 whole entry, looked up): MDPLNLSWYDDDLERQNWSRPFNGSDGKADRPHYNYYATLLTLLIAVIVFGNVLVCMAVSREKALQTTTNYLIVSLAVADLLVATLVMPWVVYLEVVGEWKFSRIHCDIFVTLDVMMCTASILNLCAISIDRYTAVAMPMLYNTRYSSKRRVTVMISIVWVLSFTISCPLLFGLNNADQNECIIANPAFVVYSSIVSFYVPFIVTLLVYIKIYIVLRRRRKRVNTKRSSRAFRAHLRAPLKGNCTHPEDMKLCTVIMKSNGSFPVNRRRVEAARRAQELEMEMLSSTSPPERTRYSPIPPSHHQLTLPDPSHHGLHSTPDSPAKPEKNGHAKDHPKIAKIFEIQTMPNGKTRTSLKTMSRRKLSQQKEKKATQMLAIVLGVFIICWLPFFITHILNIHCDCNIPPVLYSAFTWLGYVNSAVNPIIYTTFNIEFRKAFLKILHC
#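 Agonist mode: compounds alone added to overnight-plated D2 PathHunter cells for 90 min at 37 C, with 57 uM final dopamine (EC100) defining full response. Beta-arrestin recruitment detected by chemiluminescent reagent, read after 1 h at ambient temperature.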
# D2 PAM-1 – Beta-Arrestin HTS for Positive Allosteric Modulators of the Human D2 Dopamine Receptor: Potentiators; D(2) dopamine receptor (Homo sapiens), P14416; DiscoveRx D2 beta-arrestin cells, luminescence, 90 min; 100% = 57 uM dopamine signal; potentiation, % (no concentration beside the values); 360,000 compounds, 0.23% hits; in the data active means potentiation above about 50%; inconclusive means mostly about 30% to 49%
#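 PathHunter beta-arrestin assay in DiscoveRx D2 cells. Compounds were added with an EC20 of dopamine (50 nM final) for 90 min at 37 deg C. Luminescence was read 1 h after detection reagent, with 57 uM dopamine as the EC100 control.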
# D2 antagonist – HTS Assay for Allosteric Antagonists of the Human D2 Dopamine Receptor: Primary Screen for Antagonists | inhibition, % at 10 µM | D(2) dopamine receptor (Homo sapiens), P14416 | HEK293 TREx D2 cells, calcium flux, dopamine EC80 | 340,000 compounds, 2% hits; in the data active means inhibition above about 30%; inactive means below that, where a call was filed
#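 Cells plated overnight at 30 C with tetracycline; no-wash calcium dye, 30–90 min RT; 10 s baseline; compound pinned; 180 s read; EC80 dopamine added; another 180 s read.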
# D2 PAM-2 – HTS Assay for Positive Allosteric Modulators of the Human D2 Dopamine Receptor: Primary Screen for Potentiators; D(2) dopamine receptor (Homo sapiens), P14416; HEK293 T-REx D2, calcium flux, EC20 dopamine potentiation; potentiation, % at 10 µM; 340,000 compounds, 0.34% hits;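 active means potentiation over 3 SD above the plate norm, cut at about 30% in these data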
#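 Using a no-wash calcium dye in inducible, force-coupled HEK293 Trex cells expressing D2, we tracked fluorescence each second for 180 s after compound, then for 180 s after EC20 dopamine to detect augmented signalling.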
# D2 ag-2 – HTS Assay for Allosteric Agonists of the Human D2 Dopamine Receptor: Primary Screen for Agonists. D(2) dopamine receptor (Homo sapiens), P14416. HEK293 T-REx D2 cells, calcium flux agonist mode. activation, % at 2 µM. 340,000 compounds, 0.53% hits;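 active means activation over 3 SD above normal in the single-dose calcium agonist read, cut at about 30% in these data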
#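 HEK293 Trex D2 cells, tetracycline-induced, o/n 30 C 5% CO2; no-wash Ca dye, RT 30–90 min; 10-cycle baseline, 23 nl cpd added, kinetic Ca read 180 s; agonist hits = positive Ca response.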
# D3 ag – qHTS of D3 Dopamine Receptor Agonist: D3 Dopamine Receptor B-arrestin Agonist Confirmatory Assay; shares compounds with D2 ag-2; DiscoveRx D3 beta-arrestin cells, luminescence, 90 min; Potency, µM (highest dose often 76.9 µM), most hits filed as activators; 2,300 compounds, 4% hits; AID 720506, 2013; further: nearly all actives have a fitted effect of over 70% in size
# D2 ag-3 – qHTS of D3 Dopamine Receptor Agonist: D2 Dopamine Receptor B-arrestin Agonist Counterscreen. shares compounds with D2 ag-2. DiscoveRx PathHunter D2 beta-arrestin, luminescence, 90 min; response scale: percent relative to full dopamine signal. Potency, µM (series often up to 76.9 µM), most hits filed as activators. 2,300 compounds, 5.9% hits. AID 720507, 2013; further: nearly all actives have a fitted effect of over 70% in size
# Hits are given with their value; i = inactive; ? = inconclusive; nt = no result given. Compounds with a hit are over-represented: about 2.4% of the library has one in this group of screens. Unless noted, the call rests on the fitted dose curve; in most records, active means well fitted activation curve with a large enough effect; inconclusive means small, poorly fitted or top-dose-only effect; inactive means flat fitted curve, though single readings scatter.
SMILES,D2 ag-1,D2 PAM-1,D2 antagonist,D2 PAM-2,D2 ag-2,D3 ag,D2 ag-3
CN1C(=O)CCC2(C)C1=CCC1C2CCC2(C)C1CCC2(C)O (configuration not stated),i,i,nt,nt,nt,nt,nt
Cc1cccc(Cn2cccc(C(=O)Nc3ccc(F)cc3F)c2=O)c1,nt,nt,nt,i,i,nt,nt
Cn1c(=O)oc2cc(S(=O)(=O)NCCN3CCN(c4ccccc4)CC3)ccc21,i,i,65,i,71,i,?
c1ccc(CCN2CCC(N3CCN(c4ccccc4)CC3)CC2)cc1,?,i,72,i,74,?,?
NC(=O)c1ccc(NC(=O)c2cccn(Cc3ccccc3)c2=O)cc1,nt,nt,nt,i,i,nt,nt
c1cc(CNCCc2ccc3c(c2)OCO3)ccn1,i,i,i,i,i,?,i
Cc1ccc(N2C(=O)NC(=O)/C(=C\C=C\c3ccco3)C2=O)cc1,i,i,nt,i,nt,nt,nt
COc1c2c(cc3c1OCO3)CC[N+](C)=C2,i,i,i,i,i,i,i
CN1CCN(c2c(F)cc([N+](=O)[O-])c(N)c2Br)CC1,i,i,35,i,i,nt,nt
COc1cccc(NC(=O)c2cccn(Cc3ccccc3C)c2=O)c1,nt,nt,nt,i,i,nt,nt
COc1ccccc1N1CCN(Cc2ccc3c(c2)OCO3)CC1,i,i,nt,nt,nt,nt,nt
COc1cc(OC)c(OC)cc1CN1CCN(C(=O)COc2ccc3ccccc3c2)CC1,i,i,i,i,i,nt,nt
CCCCn1c(O)c(C(C)=NCCc2c[nH]c3ccccc23)c(=O)[nH]c1=O,i,i,i,i,i,nt,nt
Cc1cccc(N2C(=O)NC(=O)/C(=C\C=C\c3ccco3)C2=O)c1,i,i,i,i,i,i,i
CCC(N)Cc1c[nH]c2ccccc12 (configuration not stated),i,i,i,i,i,i,i
N#C/C(N)=C(/N)C#N,i,i,i,i,i,i,i
Cc1ccccc1-n1c(/C=C/c2ccc(O)cc2)nc2ccccc2c1=O,nt,nt,nt,i,i,nt,nt
Clc1ccccc1N1CCN(Cc2ccc3c(c2)OCO3)CC1,i,i,60,i,71,i,?
Cc1ccc(C(C)C)c(OCC(=O)N2CCN(CCc3ccncc3)CC2)c1,nt,nt,nt,i,i,nt,nt
CN1C(=O)/C(=C\c2ccc(N3CCCCC3)o2)C(=O)NC1=S,i,i,i,i,33,i,i
CCOC(=O)c1c(N)n(CCCOC(=O)c2ccco2)c2nc3ccccc3nc12,?,86,i,i,i,nt,nt
Cc1ccc(CNC(=O)CCCn2c(=O)c3sccc3n(CC(=O)Nc3c(C)cccc3C)c2=O)cc1,nt,nt,nt,i,nt,nt,nt
CCN(CC)c1ccc(CN2CC=C(c3ccc(F)cc3)CC2)cc1,i,i,41,i,i,nt,nt
O=S(=O)(O)C(=Cc1ccccc1)c1ccccc1 (tested in a mixture with another compound),i,i,nt,nt,nt,nt,nt
Fc1ccccc1N1CCN(Cc2c(F)cccc2F)CC1,i,i,i,i,36,i,i
